The text below walks through data of ChEMBL document CHEMBL3988442, “University of Dundee, Small-Polar-MMV Screening Library” (2021).

For some assays here: Measured potencies and affinities stand elsewhere.

Holding throughout (set-up): scale not given: direction of the effect not stated beside the values
The target of assay [1] is Protein translocase subunit SecA (Escherichia coli (strain K12)) (UniProt P10408). In words: Assay to Identify E. coli SecA ATPase Inhibitors. In kind it is functional. The settings on record: 30 µM.
Chain of Protein translocase subunit SecA (Escherichia coli (strain K12)) (P10408 whole entry): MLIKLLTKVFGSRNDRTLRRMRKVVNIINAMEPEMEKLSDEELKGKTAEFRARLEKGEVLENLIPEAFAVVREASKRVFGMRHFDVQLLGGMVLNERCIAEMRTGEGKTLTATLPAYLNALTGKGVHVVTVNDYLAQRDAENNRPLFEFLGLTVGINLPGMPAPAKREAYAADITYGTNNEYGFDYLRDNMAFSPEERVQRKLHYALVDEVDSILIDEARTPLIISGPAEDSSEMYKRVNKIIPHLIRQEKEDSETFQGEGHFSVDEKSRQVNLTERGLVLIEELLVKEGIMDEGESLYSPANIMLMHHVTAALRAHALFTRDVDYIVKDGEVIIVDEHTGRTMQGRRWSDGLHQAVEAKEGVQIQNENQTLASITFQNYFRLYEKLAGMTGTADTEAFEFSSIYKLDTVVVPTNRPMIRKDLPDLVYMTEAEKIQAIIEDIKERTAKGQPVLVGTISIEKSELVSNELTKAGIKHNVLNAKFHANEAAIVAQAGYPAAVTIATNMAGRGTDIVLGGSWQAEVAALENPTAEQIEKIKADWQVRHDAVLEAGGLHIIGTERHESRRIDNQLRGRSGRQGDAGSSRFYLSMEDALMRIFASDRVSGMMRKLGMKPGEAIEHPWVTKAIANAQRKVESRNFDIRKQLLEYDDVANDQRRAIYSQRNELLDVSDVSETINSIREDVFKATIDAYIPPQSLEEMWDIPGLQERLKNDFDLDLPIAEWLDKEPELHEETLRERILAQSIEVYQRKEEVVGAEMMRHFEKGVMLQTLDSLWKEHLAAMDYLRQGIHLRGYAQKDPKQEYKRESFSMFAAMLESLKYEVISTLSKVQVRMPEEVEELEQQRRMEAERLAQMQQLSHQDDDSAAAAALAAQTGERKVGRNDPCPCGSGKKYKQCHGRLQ
The target of assay [2] is T1, Ubiquitin-activating enzyme e1, putative (Leishmania donovani (strain BPK282A1)) (UniProt E9BSI1).
T1 sequence (whole entry): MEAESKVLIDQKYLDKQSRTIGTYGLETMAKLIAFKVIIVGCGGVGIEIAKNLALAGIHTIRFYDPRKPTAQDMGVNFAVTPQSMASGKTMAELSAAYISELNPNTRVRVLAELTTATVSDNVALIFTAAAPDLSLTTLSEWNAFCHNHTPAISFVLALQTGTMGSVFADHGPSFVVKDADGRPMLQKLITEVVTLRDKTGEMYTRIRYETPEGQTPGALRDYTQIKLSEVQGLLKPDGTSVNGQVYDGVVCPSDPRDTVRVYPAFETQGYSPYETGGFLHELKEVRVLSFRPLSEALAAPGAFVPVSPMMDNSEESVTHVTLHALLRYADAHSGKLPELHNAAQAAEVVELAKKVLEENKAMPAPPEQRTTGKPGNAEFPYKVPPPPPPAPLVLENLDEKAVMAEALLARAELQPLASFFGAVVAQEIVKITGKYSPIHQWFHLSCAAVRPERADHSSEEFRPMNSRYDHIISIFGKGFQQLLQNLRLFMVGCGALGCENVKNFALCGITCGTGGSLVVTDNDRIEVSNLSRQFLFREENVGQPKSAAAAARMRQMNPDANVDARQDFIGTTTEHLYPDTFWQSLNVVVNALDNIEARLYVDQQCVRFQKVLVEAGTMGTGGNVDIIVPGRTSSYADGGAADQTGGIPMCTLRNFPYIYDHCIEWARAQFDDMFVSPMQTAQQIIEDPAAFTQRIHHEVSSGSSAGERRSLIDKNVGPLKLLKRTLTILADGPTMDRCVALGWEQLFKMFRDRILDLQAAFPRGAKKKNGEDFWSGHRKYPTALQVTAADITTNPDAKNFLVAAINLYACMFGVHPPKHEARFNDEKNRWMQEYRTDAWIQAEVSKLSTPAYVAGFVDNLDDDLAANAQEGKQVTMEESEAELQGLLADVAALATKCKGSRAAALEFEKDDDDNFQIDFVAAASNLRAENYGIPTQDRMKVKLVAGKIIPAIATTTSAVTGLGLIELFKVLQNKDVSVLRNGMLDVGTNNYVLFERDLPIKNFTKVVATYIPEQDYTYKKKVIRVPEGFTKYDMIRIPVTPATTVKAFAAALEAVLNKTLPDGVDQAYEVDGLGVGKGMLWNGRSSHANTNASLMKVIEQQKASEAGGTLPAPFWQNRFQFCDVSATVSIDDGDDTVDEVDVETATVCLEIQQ
In words: Leishmania donovani Ubiquitin Activating Enzyme (LdE1). In kind it is functional. Particulars: 30 µM.

Assay [3] addresses AMP-activated protein kinase, AMPK (Homo sapiens) (UniProt P54646+O43741+P54619+Q9UGJ0+Q9Y478+Q13131+Q9UGI9). In words: AMP-dependent Kinase enzyme assay. An in vitro enzyme assay that detects ADP turnover that is directly proportional to AMPK activity. This uses naive AMPK that is activated during the assay with MK-8722. The class given is functional. Particulars: 30 µM.
For assay [4], the target named is Sialic acid-binding Ig-like lectin 9 (Homo sapiens) (UniProt Q9Y336). In words: Hs-Siglec9 ALPHAscreen SOP 20170721. The settings on record: 10 µM. For orientation: Bead proximity is the source of the signal in Alpha formats.
Chain of Sialic acid-binding Ig-like lectin 9 (Homo sapiens) (Q9Y336 whole entry): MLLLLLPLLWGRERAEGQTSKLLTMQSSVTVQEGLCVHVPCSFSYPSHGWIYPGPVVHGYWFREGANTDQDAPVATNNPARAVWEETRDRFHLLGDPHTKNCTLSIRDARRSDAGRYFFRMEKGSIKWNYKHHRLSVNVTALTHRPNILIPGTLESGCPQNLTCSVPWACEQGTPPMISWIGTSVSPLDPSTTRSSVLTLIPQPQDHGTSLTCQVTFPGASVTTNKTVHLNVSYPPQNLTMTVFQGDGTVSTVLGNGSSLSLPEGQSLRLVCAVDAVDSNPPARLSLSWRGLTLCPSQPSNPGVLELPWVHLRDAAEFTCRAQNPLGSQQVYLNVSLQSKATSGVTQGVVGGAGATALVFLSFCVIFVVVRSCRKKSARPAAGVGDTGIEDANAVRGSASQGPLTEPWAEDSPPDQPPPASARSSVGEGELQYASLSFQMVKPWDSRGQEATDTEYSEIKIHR
Another assay relates to Trypanosoma cruzi. The experiment in a line: Trypanosoma cruzi phosphomannomutase and mannose-1-phosphate guanylyltransferase assay. The class given is functional. Particulars: 10 µM.
The target of assay [5] is T2, Arginase-2, mitochondrial (Homo sapiens) (UniProt P78540).
T2 sequence (whole entry): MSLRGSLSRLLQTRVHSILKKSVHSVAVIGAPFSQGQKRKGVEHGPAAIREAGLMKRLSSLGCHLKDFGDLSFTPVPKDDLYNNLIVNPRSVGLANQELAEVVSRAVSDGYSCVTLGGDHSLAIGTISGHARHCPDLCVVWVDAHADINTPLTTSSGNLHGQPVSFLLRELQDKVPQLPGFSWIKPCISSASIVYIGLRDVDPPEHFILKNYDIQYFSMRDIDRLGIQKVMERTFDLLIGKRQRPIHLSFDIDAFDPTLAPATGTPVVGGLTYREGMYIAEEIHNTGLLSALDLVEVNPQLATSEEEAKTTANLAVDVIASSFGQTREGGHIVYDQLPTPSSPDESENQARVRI
In words: in vitro enzyme assay to detect the production of urea directly proportional to the activity of Arginase II. Note: in the data most compounds retested in dose-response had high values. The class given is functional. Particulars: 33.3 µM.

Assay [6] deals with T3, Proteasome subunit beta (Trypanosoma cruzi) (UniProt O96673).
T3 sequence (whole entry): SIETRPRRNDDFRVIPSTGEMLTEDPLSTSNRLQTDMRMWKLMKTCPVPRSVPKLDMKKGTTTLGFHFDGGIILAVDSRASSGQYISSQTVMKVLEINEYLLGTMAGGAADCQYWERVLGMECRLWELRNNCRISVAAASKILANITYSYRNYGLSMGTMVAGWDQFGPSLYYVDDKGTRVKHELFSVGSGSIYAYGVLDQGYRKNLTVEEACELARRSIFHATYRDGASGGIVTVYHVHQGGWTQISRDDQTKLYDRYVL
The experiment in a line: Trypanosoma cruzi proteasome chymotrypsin-like activity (TcProtChymo) assay. Note: in the data most compounds retested in dose-response had high values. The class given is functional. Particulars: 9.37 µM.

The species entered for the next assay is Homo sapiens. The experiment in a line: To identify inhibition of the IFN signalling (Jak-Stat) pathway via expression of an eGFP reporter gene under the control of an IFN-stimulated response element (ISRE) containing MxA promoter. The settings on record: 30 µM. In kind it is functional.
The target in assay [7] is T4, Tyrosyl-tRNA synthetase, putative (Trypanosoma cruzi (strain CL Brener)) (UniProt Q4DSP6).
T4 sequence (whole entry): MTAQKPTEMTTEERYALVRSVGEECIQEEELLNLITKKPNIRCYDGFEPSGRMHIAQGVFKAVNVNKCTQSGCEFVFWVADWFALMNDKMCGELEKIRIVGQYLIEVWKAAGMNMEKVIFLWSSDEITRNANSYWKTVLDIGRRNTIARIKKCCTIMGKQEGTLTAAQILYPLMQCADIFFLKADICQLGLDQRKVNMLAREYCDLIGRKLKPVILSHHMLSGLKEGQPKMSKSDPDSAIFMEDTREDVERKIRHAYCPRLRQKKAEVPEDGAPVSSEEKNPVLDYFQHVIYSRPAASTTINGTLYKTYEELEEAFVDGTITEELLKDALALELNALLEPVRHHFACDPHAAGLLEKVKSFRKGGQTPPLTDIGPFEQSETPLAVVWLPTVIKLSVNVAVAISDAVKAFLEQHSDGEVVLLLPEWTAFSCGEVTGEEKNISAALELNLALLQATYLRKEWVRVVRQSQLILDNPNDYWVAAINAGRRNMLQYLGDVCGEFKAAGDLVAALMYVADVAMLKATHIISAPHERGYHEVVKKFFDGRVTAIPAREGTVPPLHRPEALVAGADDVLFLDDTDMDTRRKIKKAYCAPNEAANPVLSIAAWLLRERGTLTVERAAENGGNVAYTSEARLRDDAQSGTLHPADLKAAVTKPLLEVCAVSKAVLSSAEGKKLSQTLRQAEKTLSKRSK
The experiment in a line: Trypanosoma cruzi tyrosyl tRNA synthetase (TcYRS) _High Tyrosine SOP. Note: in the data most compounds retested in dose-response had high values. The class given is functional. The settings on record: 30 µM.

Assay [8] addresses T4, Tyrosyl-tRNA synthetase, putative (Trypanosoma cruzi (strain CL Brener)). In words: Trypanosoma cruzi tyrosyl tRNA synthetase (TcYRS) SOP. The class given is functional. Particulars: 30 µM.
In assay [9] the target is Chromo domain-containing protein 1 (Saccharomyces cerevisiae (strain ATCC 204508 / S288c) (Baker's yeast)) (UniProt P32657). In words: ScCHD-1 Enzyme Inhibition Assay. Note: in the data most compounds retested in dose-response had high values. In kind it is functional. Particulars: 30 µM.
Chain of Chromo domain-containing protein 1 (Saccharomyces cerevisiae (strain ATCC 204508 / S288c) (Baker's yeast)) (P32657 whole entry, the tested form may be a part): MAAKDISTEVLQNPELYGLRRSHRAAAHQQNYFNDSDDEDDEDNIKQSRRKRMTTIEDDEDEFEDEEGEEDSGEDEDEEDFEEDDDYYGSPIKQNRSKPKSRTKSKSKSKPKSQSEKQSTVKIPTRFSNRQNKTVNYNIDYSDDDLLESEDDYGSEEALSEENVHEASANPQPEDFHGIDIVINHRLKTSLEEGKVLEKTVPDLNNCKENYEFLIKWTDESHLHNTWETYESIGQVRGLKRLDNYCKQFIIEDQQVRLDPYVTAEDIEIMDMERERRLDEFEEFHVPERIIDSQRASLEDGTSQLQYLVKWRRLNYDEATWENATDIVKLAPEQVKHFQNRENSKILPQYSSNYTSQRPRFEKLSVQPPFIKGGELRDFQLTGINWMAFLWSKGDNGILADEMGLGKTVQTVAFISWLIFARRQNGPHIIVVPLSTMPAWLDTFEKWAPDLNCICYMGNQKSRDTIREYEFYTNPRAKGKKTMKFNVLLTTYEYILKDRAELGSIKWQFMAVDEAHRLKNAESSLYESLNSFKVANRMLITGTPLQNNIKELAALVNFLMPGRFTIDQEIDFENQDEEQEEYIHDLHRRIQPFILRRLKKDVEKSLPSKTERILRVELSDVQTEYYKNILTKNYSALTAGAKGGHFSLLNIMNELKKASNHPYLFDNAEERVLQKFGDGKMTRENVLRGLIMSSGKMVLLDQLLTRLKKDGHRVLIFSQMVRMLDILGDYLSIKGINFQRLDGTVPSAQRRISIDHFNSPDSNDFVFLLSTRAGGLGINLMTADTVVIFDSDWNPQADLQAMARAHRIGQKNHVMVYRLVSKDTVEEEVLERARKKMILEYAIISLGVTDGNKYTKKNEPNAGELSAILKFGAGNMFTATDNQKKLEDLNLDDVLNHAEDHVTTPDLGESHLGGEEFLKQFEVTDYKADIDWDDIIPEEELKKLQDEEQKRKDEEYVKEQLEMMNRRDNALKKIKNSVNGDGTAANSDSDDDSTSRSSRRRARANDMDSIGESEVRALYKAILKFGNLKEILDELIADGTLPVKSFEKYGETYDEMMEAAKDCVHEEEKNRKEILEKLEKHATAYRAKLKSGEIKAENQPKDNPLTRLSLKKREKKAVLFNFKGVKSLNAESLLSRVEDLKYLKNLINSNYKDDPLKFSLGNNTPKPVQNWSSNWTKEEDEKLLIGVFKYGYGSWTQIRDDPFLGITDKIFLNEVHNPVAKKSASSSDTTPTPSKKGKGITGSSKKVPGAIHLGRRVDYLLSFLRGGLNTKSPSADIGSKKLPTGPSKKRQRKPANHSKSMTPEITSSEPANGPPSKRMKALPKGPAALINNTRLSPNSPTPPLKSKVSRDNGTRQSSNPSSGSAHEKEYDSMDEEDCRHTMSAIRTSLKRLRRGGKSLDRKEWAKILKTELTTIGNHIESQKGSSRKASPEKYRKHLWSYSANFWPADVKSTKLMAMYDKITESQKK

Consider `Cn1cc(CNCCOc2ccc(F)c(F)c2)c(-c2cccnc2)n1`, for which the Percent Effect is -6.54% in assay [1]; 5.41% in assay [2]; -6.5% in assay [3]; 20.6% in assay [4]; 1.47% in the assay on Trypanosoma cruzi; 0.744% in assay [5]. Further, the Percent Effect in assay [6] was 5.41%; in the assay filed under Homo sapiens it was 7.57%; in assay [7], 4.3%; in [8], 8.64%; in assay [9], -3.29%.

Turning to `Cn1cccc1C(=O)N1CCCN(CCCc2ccccc2)CC1`, the Percent Effect in assay [1] was 4.69%; in assay [2], -11%; in assay [3], -4.66%; in assay [4] it was 8.38%; in the assay with Trypanosoma cruzi, -2.38%; in assay [5] it was -14.8%. In addition, the Percent Effect in [6] was 14.3%; in the assay filed under Homo sapiens, 18.6%; in assay [7], 9.38%; in assay [8] it was 16.1%; in assay [9], -3.52%.

Take `CCc1nc(CC(=O)N2CCN(c3cnccn3)CC2)cs1`: the Percent Effect was -4.23% in assay [1]; 16.5% in [2]; 1.43% in assay [3]; 5.88% in assay [4]; 1.95% in the assay on Trypanosoma cruzi; 1.94% in assay [5]. Also, the Percent Effect in assay [6] is 0.343%; in the assay filed under Homo sapiens it was 11.8%; in assay [7], 1.04%; in [8], 17.7%; in assay [9], -26.3%.

Turning to `CCN(CC(=O)NC)C(=O)Cc1nc(-c2ccco2)oc1C`, the Percent Effect is -8.15% in assay [1]; 5.33% in [2]; -6.53% in [3]; 3.51% in assay [4]; 0.876% in the assay with Trypanosoma cruzi; 5.73% in assay [5]. Moreover, the Percent Effect in [6] is 16.9%; in the assay filed under Homo sapiens, 10.7%; in [7], 8.2%; in assay [8], 13.6%; in assay [9], -5.99%.

With `CC(NC(=O)N1CCCN(Cc2cccs2)CC1)c1cccnc1` (stereo not given), the Percent Effect in assay [1] was -0.761%; in [2] it was 18.4%; in assay [3] it was -1.54%; in [4] it was -0.0672%; with Trypanosoma cruzi it was 5.64%; in assay [5], 10.3%. Further, the Percent Effect is 8.02% in assay [6]; -11.5% in the assay listed under Homo sapiens; 5.39% in assay [7]; 21.9% in assay [8]; -12% in assay [9].

Regarding `CCc1nnsc1C(=O)NCCn1nc2ccccn2c1=O`, the Percent Effect in [1] was -5.54%; in assay [2], 18.9%; in assay [3], -7.77%; in [4] it was 20.2%; with Trypanosoma cruzi it was 5.66%; in [5], 4.25%. In addition, the Percent Effect in assay [6] is 8.8%; in the assay filed under Homo sapiens, -0.849%; in assay [7], 6.93%; in [8], 18.3%; in assay [9] it was -9.16%.

On to `OC(CN1CCN(Cc2ccc(F)cc2)CC1)C1CC1` (stereo not given), for which the Percent Effect in assay [1] was -4.82%; in assay [2] it was 8.22%; in [3] it was -8.34%; in assay [4] it was -6.79%; in the assay with Trypanosoma cruzi, 0.392%; in [5], 1.82%. The Percent Effect is 4.61% in [6]; 2.15% in the assay listed under Homo sapiens; 6.45% in assay [7]; 20% in assay [8]; -4.22% in assay [9].

For the compound `COc1c(C2CCCN2CC(=O)Nc2cc(C)no2)c(C)nn1C` (stereo not given), the Percent Effect in [1] was -5.41%; in [2] it was 13.5%; in assay [3], -3.77%; in [4] it was 4.82%; in the assay with Trypanosoma cruzi it was -4.74%; in [5] it was -2.03%. The Percent Effect in [6] amounted to 6.82%; in the assay filed under Homo sapiens it was 0.794%; in assay [7], 5.94%; in assay [8], 11%; in assay [9] it was 3.98%.

In the case of `Cc1ccc(CC(=O)N2CCCCC2c2nc(C)cs2)cn1` (stereo not given), the Percent Effect in assay [1] is -3.56%; in assay [2], 3.8%; in assay [3], 3.35%; in assay [4], -2.77%; in the assay with Trypanosoma cruzi it was -1.54%; in assay [5] it was 4.52%. The Percent Effect in assay [6] is 6.52%; in the assay filed under Homo sapiens, 4.76%; in assay [7] it was -4.17%; in [8], 7.59%; in [9], -12.2%.

Regarding `CC(O)CN1CCC(CNCc2cccc(C(N)=O)c2)CC1` (stereo not given), the Percent Effect was -1.81% in assay [1]; 18.9% in [2]; -22.5% in assay [3]; 11% in [4]; 3.11% in the assay with Trypanosoma cruzi; -6.01% in assay [5]. Besides, the Percent Effect in [6] is 6.67%; in the assay listed under Homo sapiens, 10.6%; in assay [7], 8.37%; in assay [8], 16.1%; in assay [9], -10%.
